# HT1080 IDH1KD tx – kills HT-1080 cells with IDH1 knockdown | 2% of 360,000 active | HT-1080 IDH1 knockdown viability, ATP luminescence, 48 h | Potency, µM (top dose mostly 46.1 µM), most hits filed as cytotoxic
#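 Knockdown cells (IDH1KD HT-1080) received compounds 2 h after plating at 750 cells/well and were kept 48 h at 37 °C in 5% FBS RPMI. A CellTiter-Glo luminescence read gave % activity for curve fitting.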
# TDP1 cell noCPT – qHTS for Inhibitors of human tyrosyl-DNA phosphodiesterase 1 (TDP1): qHTS in cells in absence of CPT; DT40 Tdp1-/- hTDP1 cells, no CPT, ATP luminescence, 48 h; Potency, µM (series often up to 46.2 µM), usual class: inhibitors; 15% of 420,000 active; also: nearly all actives have a fitted effect of over 55% in size
#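 Seeded 400 DT40-hTDP1 cells/well (vehicle DMSO, no 20 nM CPT); pinned compounds; ≥48 hr at 37 °C; CellTiter-Glo luminescence as viability measure.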
# DT40 TDP1 CPT – growth inhibition of DT40 Tdp1-/-;hTDP1 cells with camptothecin (screen for TDP1 inhibitors); 12% of 420,000 active; chicken DT40 Tdp1-/-;hTDP1 cells + 20 nM CPT, ATP luminescence, 48 h; Potency, µM (highest dose often 46.2 µM), usual class: inhibitors; also: nearly all actives have a fitted effect of over 55% in size
#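 Cell growth measured by CellTiter-Glo luminescence after a minimum 48 h, 37 C compound exposure with 20 nM CPT in Tdp1-knockout DT40 cells stably expressing hTDP1, seeded 400/well; qHTS titration format.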
# IL-1B inflam inh – blocks inflammasome-driven IL-1 beta release. 4.7% of 360,000 active. activity change, % at 57.5 µM. THP-1 LPS/ATP IL-1B secretion, AlphaLISA, 16 h; active compounds read low. AID 743279; in the data active = activity change below about -50%; inconclusive = mostly about -30% to -49%
#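 Secreted IL-1B measured by AlphaLISA bead assay after 16 h compound exposure of THP-1 cells; compounds (final up to 57.5 uM) added 1 h before LPS (250 ng/mL) and ATP (1.25 mM) stimulation; lower signal means less secretion.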
# HT1080NT lethal – kills 2HG-producing HT-1080-NT fibrosarcoma cells; HT-1080-NT fibrosarcoma viability, CellTiter-Glo ATP luminescence, 48 h; AID 686970; Potency, µM (series often up to 46.1 µM), actives largely listed as cytotoxic; 1.6% of 360,000 active;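 also: NT is the 2HG producing partner of a matched IDH1 knockdown line; nearly all actives have a fitted effect of over 55% in size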
#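 Toxicity toward the 2HG-producing NT line was scored as %Activity, normalised to DMSO and no-cell wells, from CellTiter-Glo luminescence after 48 hours' treatment.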
# Numbers stand for hits; i = inactive; ? = inconclusive; nt = not tested or not shown; [ ] = dose if it differs, or a comment. Rows were chosen to be rich in hits. Some 19% of all compounds tested hit in one or more screens of this group. Unless noted, calls follow the shape of the dose curve; as a rule, active = well fitted curve in the direction sought with a large enough effect; inconclusive = small, poorly fitted or top-dose-only effect, or another doubt; inactive = no such curve, though single readings can be large; an effect the other way counts as inactive or inconclusive.
SMILES,HT1080 IDH1KD tx,TDP1 cell noCPT,DT40 TDP1 CPT,IL-1B inflam inh,HT1080NT lethal
COc1cccc(C2CC(c3cccs3)=NN2C(=O)CSc2nc3ccccc3o2)c1OC (stereo not given),i,23.1µM,25.9µM,i,i
CCOC(=O)N1CCc2[nH]c3ccc(C)cc3c2C1,i,23.1µM,14.6µM,?,?
COc1ccc(C(=O)Nc2cc(C)on2)cc1S(=O)(=O)N1CC(c2ccccc2)CC1=O (stereo not given),i,i,i,i,i
Cc1[nH]c2ccccc2c1/C=N/Nc1ccc([N+](=O)[O-])cc1S(=O)(=O)Nc1ccc(Cl)cc1,i,15µM,21µM,i,i
CCn1c(=O)c2sccc2n(Cc2cc(C(=O)OC)ccc2OC)c1=O,i,?,i,i,i
COc1ccccc1N1CCN(C(=O)c2ccc3c(Cl)c4c(nc3c2)CCCC4)CC1,?,?,?,-87,?
NCCCC[C@H](NC(=O)[C@@H]1CCCN1C(=O)[C@@H]1CSSC[C@H](NC(=O)CNC(=O)CNC(=O)CN)C(=O)N[C@@H](Cc2ccc(O)cc2)C(=O)N[C@@H](Cc2ccccc2)C(=O)N[C@@H](CCC(N)=O)C(=O)N[C@@H](CC(N)=O)C(=O)N1)C(=O)NCC(N)=O,nt,i,i,nt,nt
c1ccc2c(c1)Nc1nccnc1S2,i,i,?,i,i
Fc1ccccc1NC(=S)N(CCCN1CCOCC1)Cc1cccnc1,i,i,i,i,i
N=c1ccn(Cc2ccc(Cl)cc2)cc1,i,3.7µM,5.2µM,i,i
O=C(O)CCNc1cc(N2CCN(C(=O)c3ccco3)CC2)c2noc3c2c1C(=O)c1ccccc1-3,?,i,i,-71,?
CCOc1ccccc1N/C(=C(/C(Cl)=C(Cl)Cl)[N+](=O)[O-])n1cncn1,i,?,i,i,i
CCOC(=O)NNC(=O)NCCCCCCNC(=O)NNC(=O)OCC,i,i,i,i,i
Cn1cccc1/C=C1\CCC/C(=C\c2cccn2C)C1=O,i,29.1µM,?,?,i
O=C(NC(=S)Nc1ccc(CN2CCOCC2)cc1)c1ccc([N+](=O)[O-])cc1,i,i,?,i,i
CCCc1ccc(C(=O)NC(=O)c2ccccc2O)cc1,?,2.91µM,2.31µM,i,?
CCN(CC)c1ccc(S(=O)(=O)N2CCCCC2)cc1NC(=O)C1CCC1,i,?,18µM,i,i
Cc1ccc(OCC(=O)N(Cc2sccc2C)C2CCS(=O)(=O)C2)cc1 (stereo not given),nt,i,i,nt,nt
CCC(Sc1nnc2c(n1)[nH]c1ccccc12)C(=O)Nc1ccccc1OC (stereo not given),nt,20.6µM,?,nt,nt
COCCCn1c(C(=O)Nc2ccc3c(c2)OCO3)cc2c(=O)n3cccc(C)c3nc21,i,12µM,?,i,i
Cc1ccc(C)c2c3c([nH]c12)-c1nonc1CC3,?,?,i,i,?
COc1ccc(N(CC(=O)Nc2cc(Cl)ccc2C)S(=O)(=O)c2c(C)n[nH]c2C)cc1,?,5.2µM,4.1µM,i,?
COc1ccccc1-c1cc(C(F)(F)F)nc(S(=O)(=O)CCCC(=O)Nc2ccc(F)c(Cl)c2)n1,nt,?,i,nt,nt
COc1cccc(/C=C2\SC(=S)N(CCC(=O)N3CCCCC3CCO)C2=O)c1 (stereo not given),i,18µM,13µM,?,i
Cc1nc2ccccc2c(=O)n1/N=C/c1ccc(N(C)C)cc1,i,i,i,i,i
SMILES,HT1080 IDH1KD tx,TDP1 cell noCPT,DT40 TDP1 CPT,IL-1B inflam inh,HT1080NT lethal
CC12CCC(C(=O)N3CCC(Cc4ccccc4)CC3)(C(=O)C1=O)C2(C)C (stereo not given),i,?,i,-102.4,i
COc1cc(C(=O)c2nccc3cc(OC)c(OC)cc23)c([N+](=O)[O-])cc1OC,i,i,i,i,i
CCN1CCN(c2nc(N)c([N+](=O)[O-])c(Nc3ccc(C)cc3)n2)CC1,i,?,?,-61.5,i
CC1(C(=O)NCCC#N)CCN1C(=O)C1(c2ccccc2)CC1 (stereo not given),i,?,i,i,i
CN(C)c1cccc(C(=O)OCC(=O)N(C)c2ccccc2)c1,i,i,i,i,i
N#CC1=C2N=C(N)c3ccccc3N2C2=C(C(=O)CCC2)C1c1ccc(Cl)cc1 (stereo not given),i,16µM,21µM,i,i
Cc1ccc2c(c1)N(C(=O)N1CCC(C(=O)Nc3cccc(F)c3)CC1)CCO2,nt,18.4µM,?,nt,nt
Cc1cccc(N2CCN(C(=O)c3cc4c(=O)oc5ccccc5c4s3)CC2)c1C,nt,i,i,nt,nt
CCCCC(=O)NC(=S)Nc1cccc(NC(=O)c2ccccc2)c1,?,23µM,?,?,i
COc1ccc(N2CCN(C(=O)c3sc4ncn(CC(=O)N5CCCCC5C)c(=O)c4c3C)CC2)cc1 (stereo not given),i,i,?,i,i
COc1ccc(N2CCN(c3oc(COc4ccc(Cl)cc4Cl)nc3C#N)CC2)cc1,i,9.2µM,?,i,i
Cc1ccc(-c2nc(CSc3nnc(C)n4c3cc3occc34)c(C)o2)cc1,nt,?,i,nt,nt
O=C(Nc1ccc(F)c(F)c1)c1cc(S(=O)(=O)NC2CCCCCC2)ccc1F,nt,20.6µM,20.6µM,nt,nt
Cc1ccc(-c2nnc(SCC(=O)NC3CCCC3)nc2-c2ccc(C)cc2)cc1,nt,13µM,18µM,nt,nt
COc1ccc(-c2nnc(NC(=O)c3cccs3)s2)c(OC)c1,i,29µM,16µM,i,i
O=C(CN1C(=O)C2CC=CCC2C1=O)Nc1nc2ccccc2s1 (stereo not given),i,i,i,i,i
CCNC(=O)C1(C)CCN(Cc2cccc(Oc3ccccc3)c2)C1 (stereo not given),?,16.4µM,?,i,i
Cc1ccc(N(Cc2ccccc2)C(=O)c2ccc(Cl)c(S(=O)(=O)N3CCOCC3)c2)cc1,i,?,?,i,i
O=C(OCCN1CCCCC1)c1cccc(Cl)c1,i,i,i,i,i
CO[C@H]1[C@H](NC(=O)c2ccsc2)c2ccccc2C12CCN(Cc1cc(Cl)ccc1O)CC2,nt,i,i[9.04 µM],nt,nt
O=S(=O)(Cc1ccccc1)CS(=O)(=O)Cc1ccccc1,i,i,i,i,i
[O-][N+](=Cc1ccccc1)c1ccc(Cl)cc1,i,21µM,6.5µM,i,i
O=C(NCc1ccncc1)[C@@H]1CCCN1C(=O)[C@H]1CCCN1,i,i,i,i,i
CCOC(=O)[C@]12CCCC=C1N(Cc1ccco1)C(=O)[C@H](CC(=O)NCCCCc1ccccc1)C2,?,?,23.1µM,?,i
CC(=NCCc1c(C)[nH]c2ccc(C)cc12)C1=C(O)CC(c2ccccc2)CC1=O (stereo not given),8.2µM,1.64µM,1.16µM,i,i
COc1cccc(/C=N/NC(=O)CNC(=O)COc2cccc(C)c2)c1O,23µM,18µM,7.3µM,i,?

# Screening data: PubChem BioAssay, National Center for Advancing Translational Sciences (NCATS)
